What all share (conditions): mRNA level, 48 h; actives raise or lower the signal
Read-out in assay [1]: Pro-epidermal growth factor (Homo sapiens) (UniProt P01133)
Put plainly: LTEA_HepaRG_EGF: Life Technologies and Expression Analysis (LTEA) Assay for Epidermal growth factor (EGF) using HepaRG (AID 2283489). A digest of the protocol:
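Differentiated human HepaRG cells, plated 48 h then switched to serum-free induction medium, were exposed for 48 h to test chemicals (8-point half-log series, top 100 uM, 0.5% DMSO). EGF mRNA was quantified by qRT-PCR, normalized to ACTB, GAPDH, POLR2A.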

Read-out in assay [2]: Early growth response protein 1 (EGR1) transcription factor, EGR1 (gene 1958)
Put plainly: LTEA_HepaRG_EGR1: Life Technologies and Expression Analysis (LTEA) Assay for Early growth response protein 1 (EGR1) transcription factor using HepaRG (AID 2283490). In short, it runs like this:
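HepaRG, 48 h exposure, 8-pt half-log series from 100 uM, 0.5% DMSO vehicle; EGR1 transcript by TaqMan qRT-PCR (Fluidigm array), housekeeping-normalized; bidirectional fit relative to DMSO baseline.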

Read-out in assay [3]: Ezrin (EZR), EZR (gene 7430)
Put plainly: LTEA_HepaRG_EZR: Life Technologies and Expression Analysis (LTEA) Assay for Ezrin (EZR) using HepaRG (AID 2283491). In short, it runs like this: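 Read-out is EZR transcript level by qRT-PCR, normalized to three housekeeping genes and fitted bidirectionally against the DMSO control. Human HepaRG cells received test chemicals for 48 h at eight half-log concentrations up to 100 uM in 0.5% DMSO.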

Read-out in the next assay: CYP3A5 (gene 1577)
The assay can be described thus: LTEA_HepaRG_CYP3A5: Life Technologies and Expression Analysis (LTEA) Assay for CYP3A5 using HepaRG (AID 2283493). In short, it runs like this: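 qRT-PCR read-out: CYP3A5 transcript in HepaRG lysates, housekeeping-normalized (ACTB/GAPDH/POLR2A), fitted bidirectionally against 0.5% DMSO baseline. Exposure 48 h, eight half-log concentrations up to 100 uM, duplicates.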

Read-out in assay [4]: Fatty Acid-Binding Protein 1 (FABP1), FABP1 (gene 2168)
The assay can be described thus: LTEA_HepaRG_FABP1: Life Technologies and Expression Analysis (LTEA) Assay for Fatty Acid-Binding Protein 1 (FABP1) using HepaRG (AID 2283494). A digest of the protocol: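 qRT-PCR readout of FABP1 transcript (normalized to three housekeeping genes) after 48 h chemical exposure of HepaRG cells; eight concentrations, half-log steps, max 100 uM, 0.5% DMSO vehicle; gain or loss fitted relative to DMSO baseline.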

Read-out in assay [5]: Cytochrome P450 4A22 (Homo sapiens) (UniProt Q5TCH4)
The assay can be described thus: LTEA_HepaRG_CYP4A22: Life Technologies and Expression Analysis (LTEA) Assay for Cytochrome P450 4A22 (CYP4A22) using HepaRG (AID 2283495). A digest of the protocol: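 qRT-PCR of CYP4A22 mRNA (Fluidigm TaqMan, normalized to three housekeeping genes) after 48 h chemical exposure of HepaRG cells; 8-point half-log series, top 100 uM, 0.5% DMSO vehicle. Bidirectional curve fitting vs DMSO baseline.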

Read-out in assay [6]: Cytochrome P450 7A1 (Homo sapiens) (UniProt P22680)
The assay can be described thus: LTEA_HepaRG_CYP7A1: Life Technologies and Expression Analysis (LTEA) Assay for Cytochrome P450 7A1 (CYP7A1) using HepaRG (AID 2283496). In short, it runs like this: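 Using 0.5% DMSO as vehicle and baseline, chemicals were tested in duplicate over an 8-point range from 100 uM on HepaRG cells for 48 h; qRT-PCR signals were normalised to ACTB, GAPDH and POLR2A.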

Read-out in assay [7]: Glutathione S-Transferase (GSTA2), GSTA2 (gene 2939)
Put plainly: LTEA_HepaRG_GSTA2: Life Technologies and Expression Analysis (LTEA) Assay for Glutathione S-Transferase (GSTA2) using HepaRG (AID 2283497). In short, it runs like this: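 qRT-PCR readout of GSTA2 transcript, normalized to three housekeeping genes, fitted bidirectionally against 0.5% DMSO baseline. Differentiated HepaRG cells received compound for 48 h at 8 concentrations (top 100 uM, half-log steps).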

Read-out in assay [8]: Glutamate-cysteine ligase catalytic (GCLC), GCLC (gene 2729)
The assay can be described thus: LTEA_HepaRG_GCLC: Life Technologies and Expression Analysis (LTEA) Assay for Glutamate-cysteine ligase catalytic (GCLC) using HepaRG (AID 2283498). In short, it runs like this: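 HepaRG, 48 h exposure, 8-pt half-log series from 100 uM, 0.5% DMSO vehicle; TaqMan qRT-PCR for GCLC mRNA, housekeeping-normalized; bidirectional curve fit vs DMSO baseline.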

Read-out in assay [9]: growth arrest and DNA damage 45 (GADD45G), GADD45G (gene 10912)
Put plainly: LTEA_HepaRG_GADD45G: Life Technologies and Expression Analysis (LTEA) Assay for growth arrest and DNA damage 45 (GADD45G) using HepaRG (AID 2283499). A digest of the protocol: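 Differentiated human HepaRG cells in serum-free induction medium were exposed for 48 h to 8 half-log concentrations up to 100 uM in 0.5% DMSO, in duplicate. GADD45G mRNA was measured by TaqMan qRT-PCR, normalised to ACTB, GAPDH and POLR2A, and fitted bidirectionally against DMSO.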

Read-out in assay [10]: Glutamate-cysteine ligase regulatory (GCLM), GCLM (gene 2730)
The assay can be described thus: LTEA_HepaRG_GCLM: Life Technologies and Expression Analysis (LTEA) Assay for Glutamate-cysteine ligase regulatory (GCLM) using HepaRG (AID 2283500). In short, it runs like this: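 HepaRG, 48 h dosing, 100 uM top, half-log x8, 0.5% DMSO vehicle. Readout: GCLM mRNA by TaqMan qRT-PCR, housekeeping-normalized (ACTB/GAPDH/POLR2A). Curves fit bidirectionally vs DMSO baseline.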

Read-out in assay [11]: Glutathione S-transferase M3 (GSTM3), GSTM3 (gene 2947)
The assay can be described thus: LTEA_HepaRG_GSTM3: Life Technologies and Expression Analysis (LTEA) Assay for Glutathione S-transferase M3 (GSTM3) using HepaRG (AID 2283501). A digest of the protocol: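 Differentiated HepaRG cells in serum-free induction medium were exposed in duplicate for 48 h to 8 half-log concentrations up to 100 uM in 0.5% DMSO. GSTM3 mRNA was measured by TaqMan qRT-PCR, normalized to ACTB/GAPDH/POLR2A, and fitted bidirectionally versus DMSO.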

Read-out in assay [12]: Heat shock 70 kDa protein 1 (HSPA1A), gene 3303
Put plainly: LTEA_HepaRG_HSPA1A: Life Technologies and Expression Analysis (LTEA) Assay for Heat shock 70 kDa protein 1 (HSPA1A) using HepaRG (AID 2283502). In short, it runs like this: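 HepaRG, 48 h exposure, 8-pt half-log CRC from 100 uM in 0.5% DMSO, duplicates. Readout: TaqMan qRT-PCR of HSPA1A mRNA, housekeeping-normalized (ACTB/GAPDH/POLR2A). Bidirectional fit vs 0.5% DMSO baseline.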

Read-out in assay [13]: Hypoxia-inducible factor 1-alpha (Homo sapiens) (UniProt Q16665)
The assay can be described thus: LTEA_HepaRG_HIF1A: Life Technologies and Expression Analysis (LTEA) Assay for Hypoxia-inducible factor 1 (HIF1A) Trancription factor using HepaRG (AID 2283503). A digest of the protocol:
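Gain- or loss-of-signal HIF1A mRNA changes are fitted against a DMSO baseline. HepaRG cultures receive eight concentrations, highest 100 uM, for 48 h in serum-free induction medium with 0.5% DMSO.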

Read-out in assay [14]: 3-Hydroxy-3-Methylglutaryl-CoA Synthase 2 (HMGCS2), HMGCS2 (gene 3158)
The assay can be described thus: LTEA_HepaRG_HMGCS2: Life Technologies and Expression Analysis (LTEA) Assay for 3-Hydroxy-3-Methylglutaryl-CoA Synthase 2 (HMGCS2) using HepaRG (AID 2283504). A digest of the protocol:
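Differentiated human HepaRG cells were exposed in duplicate for 48 h in serum-free induction medium to eight concentrations (top 100 uM, half-log steps, 0.5% DMSO). HMGCS2 mRNA was quantified by TaqMan qRT-PCR, normalised to ACTB, GAPDH and POLR2A, then fitted bidirectionally against DMSO.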

Read-out in the next assay: HGF (gene 3082)
The assay can be described thus: LTEA_HepaRG_HGF: Life Technologies and Expression Analysis (LTEA) Assay for Hepatocyte Growth Facto (HGF) using HepaRG (AID 2283505). In short, it runs like this:
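Differentiated human HepaRG cells in serum-free induction medium were exposed in duplicate for 48 h to eight concentrations (top 100 uM, half-log steps, 0.5% DMSO). HGF mRNA was quantified by qRT-PCR, normalized to ACTB, GAPDH and POLR2A.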

Read-out in assay [15]: Insulin Like Growth Factor 1 (IGF1), IGF1 (gene 3479)
Put plainly: LTEA_HepaRG_IGF1: Life Technologies and Expression Analysis (LTEA) Assay for Insulin Like Growth Factor 1 (IGF1) using HepaRG (AID 2283506). A digest of the protocol:
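qRT-PCR readout of IGF1 mRNA, normalized to three housekeeping genes, after 48 h chemical exposure of HepaRG cells. Concentrations: 8-point half-log series, top 100 uM, 0.5% DMSO vehicle. Gain or loss fitted against DMSO baseline.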

Read-out in assay [16]: Insulin-like growth factor-binding protein 1 (IGFBP1), IGFBP1 (gene 3484)
The assay can be described thus: LTEA_HepaRG_IGFBP1: Life Technologies and Expression Analysis (LTEA) Assay for Insulin-like growth factor-binding protein 1 (IGFBP1) using HepaRG (AID 2283508). A digest of the protocol: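 Differentiated human HepaRG cells in serum-free induction medium were exposed in duplicate for 48 h to eight concentrations, top 100 uM with half-log dilutions, in 0.5% DMSO. Transcript levels came from qRT-PCR normalised to ACTB, GAPDH and POLR2A, fitted bidirectionally against DMSO.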

Read-out in assay [17]: Interleukin 6 (IL6), IL6 (gene 3569)
Put plainly: LTEA_HepaRG_IL6: Life Technologies and Expression Analysis (LTEA) Assay for Interleukin 6 (IL6) using HepaRG (AID 2283509). In short, it runs like this:
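qRT-PCR read-out of IL6 transcript, normalized to three housekeeping genes, after 48 h chemical exposure of HepaRG cells; 8-point half-log series, top 100 uM, 0.5% DMSO vehicle. Bidirectional curve fitting against DMSO baseline.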

Read-out in assay [18]: Cytochrome P450 3A7 (Homo sapiens) (UniProt P24462)
The assay can be described thus: LTEA_HepaRG_CYP3A7: Life Technologies and Expression Analysis (LTEA) Assay for CYP3A7 using HepaRG (AID 2283492). In short, it runs like this: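 HepaRG cells plated 48 h, then dosed in serum-free induction medium for 48 h at 8 concentrations (top 100 uM, half-log steps, 0.5% DMSO). CYP3A7 mRNA by qRT-PCR, normalised to ACTB/GAPDH/POLR2A; bidirectional fit versus DMSO.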

Calls of active or inactive are those of the source. How the source made its calls: active means hit-call score of the fitted dose curve at least 0.9, where 1 is the maximum; inactive means score below 0.9.

Sequence of Cytochrome P450 3A7 (Homo sapiens) (P24462 whole entry, looked up): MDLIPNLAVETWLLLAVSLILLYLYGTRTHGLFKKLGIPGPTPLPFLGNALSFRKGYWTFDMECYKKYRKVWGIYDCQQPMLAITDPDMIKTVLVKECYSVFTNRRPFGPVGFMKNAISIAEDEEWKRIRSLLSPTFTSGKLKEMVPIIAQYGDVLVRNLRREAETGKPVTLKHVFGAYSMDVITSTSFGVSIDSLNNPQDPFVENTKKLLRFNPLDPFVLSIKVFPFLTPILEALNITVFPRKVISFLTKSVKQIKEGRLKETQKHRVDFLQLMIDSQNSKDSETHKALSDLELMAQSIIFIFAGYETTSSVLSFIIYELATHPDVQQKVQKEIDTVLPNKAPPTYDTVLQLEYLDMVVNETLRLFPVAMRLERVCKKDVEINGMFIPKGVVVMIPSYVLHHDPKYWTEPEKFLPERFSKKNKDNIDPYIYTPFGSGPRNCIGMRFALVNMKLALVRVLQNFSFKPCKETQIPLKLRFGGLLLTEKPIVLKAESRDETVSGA
Sequence of Hypoxia-inducible factor 1-alpha (Homo sapiens) (Q16665 whole entry, looked up): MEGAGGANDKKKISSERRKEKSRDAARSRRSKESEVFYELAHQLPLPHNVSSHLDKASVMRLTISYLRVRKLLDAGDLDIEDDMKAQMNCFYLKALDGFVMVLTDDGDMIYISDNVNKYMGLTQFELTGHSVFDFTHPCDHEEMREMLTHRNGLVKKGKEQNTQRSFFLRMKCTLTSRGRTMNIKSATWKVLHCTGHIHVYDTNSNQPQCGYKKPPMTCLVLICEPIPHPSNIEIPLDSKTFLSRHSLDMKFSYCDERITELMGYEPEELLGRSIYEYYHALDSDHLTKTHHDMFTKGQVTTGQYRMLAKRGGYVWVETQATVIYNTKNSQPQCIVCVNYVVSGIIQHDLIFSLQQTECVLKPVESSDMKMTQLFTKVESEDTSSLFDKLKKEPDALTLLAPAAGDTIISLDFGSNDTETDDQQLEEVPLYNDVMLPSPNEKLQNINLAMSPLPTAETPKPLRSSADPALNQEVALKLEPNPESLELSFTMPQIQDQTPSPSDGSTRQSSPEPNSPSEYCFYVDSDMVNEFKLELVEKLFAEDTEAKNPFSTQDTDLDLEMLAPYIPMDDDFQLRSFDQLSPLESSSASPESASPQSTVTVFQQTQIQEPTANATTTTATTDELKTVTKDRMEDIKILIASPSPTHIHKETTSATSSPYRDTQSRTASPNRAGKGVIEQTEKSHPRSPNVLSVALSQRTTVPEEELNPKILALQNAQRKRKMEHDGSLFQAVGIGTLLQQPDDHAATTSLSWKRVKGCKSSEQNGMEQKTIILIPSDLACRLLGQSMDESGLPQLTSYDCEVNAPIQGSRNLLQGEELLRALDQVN

Consider `CCC(=O)C(CC(C)N(C)C)(c1ccccc1)c1ccccc1` (stereo not drawn), for which the molecule was called inactive (in assay [1]; in assay [2]; in assay [3]; with CYP3A5 (gene 1577); in assay [4]; in [5]). Besides, the call in assay [6], in [7], in assay [8], in assay [9], in assay [10] and in assay [12] was inactive. In addition, the molecule was called inactive (in [13]; with HGF (gene 3082); in assay [15]; in assay [16]; in [17]). Besides, the concentration at half-maximal activity (AC50) in [11] and in assay [14] was 36.2 µM (active) throughout.

For `NC(=O)O`, the call (in [1]; in assay [2]; in assay [3]; in assay [18]; in the assay with CYP3A5 (gene 1577); in assay [4]) was inactive. The result in assay [5], in assay [6], in assay [7], in assay [8], in assay [9] and in [10] was inactive. For the same molecule, the result (in assay [11]; in [12]; in assay [13]; in assay [14]; in the assay with HGF (gene 3082); in assay [15]) was inactive. Also, the molecule was called inactive in [16] and in [17].

As for `CC12CC1(C)C(=O)N(c1cc(Cl)cc(Cl)c1)C2=O` (stereo not drawn), the outcome (in assay [1]; in assay [2]; in assay [3]; in [18]; with CYP3A5 (gene 1577); in assay [7]) was inactive. Moreover, the outcome in assay [8], in [9], in assay [10], in assay [11], in [12] and in assay [13] was inactive. Besides, the molecule was called inactive (in the assay with HGF (gene 3082); in [16]; in assay [17]). Moreover, the AC50 in [4] was 9.46 µM (active); in assay [6] it was 16.9 µM (active); in [14], 21.6 µM (active); in assay [15], 18.6 µM (active).

Regarding `O=C(O)C(F)(F)C(F)(F)C(F)(F)C(F)(F)C(F)(F)C(F)(F)C(F)(F)C(F)(F)C(F)(F)C(F)(F)F`, the molecule was called inactive in assay [1], in [2], in [3], in assay [18], in assay [4] and in [5]. Also, the call in assay [8], in [9], in assay [10], in [11], in assay [12] and in [13] was inactive. The molecule was classed as inactive (in assay [14]; with HGF (gene 3082); in [15]; in assay [16]; in assay [17]). In addition, the AC50 is 21.4 µM (active) in the assay with CYP3A5 (gene 1577), 46.5 µM (active) in assay [6] and 47.8 µM (active) in assay [7].
